Results on four molecules are retold here after PubChem BioAssay (EPA / NIEHS).

Read-out in test [1]: Interleukin-8 (IL8), CXCL8 (gene 3576)
Put plainly: BSK_3C_IL8: BioMAP Diversity Plus: 3C Assay for Interleukin-8 (IL8) Biomarker Activity (AID 2283020). The following applies: primary human endothelial cells (HUVEC); actives raise or lower the signal. The essentials: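 Using DMSO-treated wells as the baseline, bidirectional curve fitting was applied to ELISA-measured IL-8 from human umbilical vein endothelial cultures sampled 24 h after compound addition.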

Read-out in test [2]: Monokine induced gamma interferon (MIG), CXCL9 (gene 4283)
As to the kind of experiment: BSK_3C_MIG: BioMAP Diversity Plus: 3C Assay for Monokine induced gamma interferon (MIG) Biomarker Activity (AID 2283021). The following applies: primary human endothelial cells (HUVEC); actives raise or lower the signal. The essentials:
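ELISA-measured MIG in dosed HUVEC 3C cultures at 24 h, analysed by bidirectional fitting with DMSO defining baseline activity.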

The target in test [3] is human Vitamin D Receptor (VDR), VDR (gene 7421) (UniProt P11473). As to the kind of experiment: ATG_VDR_TRANS: Attagene TRANS-FACTORIAL HepG2 Assay for human Vitamin D Receptor (VDR) (AID 2283022; active = hit-call score of the fitted dose curve at least 0.9, where 1 is the maximum). In short, it runs like this: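 HepG2 cells were transiently transfected with GAL4-UAS reporter units and a chimeric VDR-Gal4 construct, then dosed for 24 hours. Reporter mRNA was quantified by RT-PCR, fluorescent labeling, HpaI digestion and capillary electrophoresis; gain of signal analysed vs DMSO.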
Chain of human Vitamin D Receptor (VDR), VDR (gene 7421) (P11473 whole entry, looked up, the tested form may be a part): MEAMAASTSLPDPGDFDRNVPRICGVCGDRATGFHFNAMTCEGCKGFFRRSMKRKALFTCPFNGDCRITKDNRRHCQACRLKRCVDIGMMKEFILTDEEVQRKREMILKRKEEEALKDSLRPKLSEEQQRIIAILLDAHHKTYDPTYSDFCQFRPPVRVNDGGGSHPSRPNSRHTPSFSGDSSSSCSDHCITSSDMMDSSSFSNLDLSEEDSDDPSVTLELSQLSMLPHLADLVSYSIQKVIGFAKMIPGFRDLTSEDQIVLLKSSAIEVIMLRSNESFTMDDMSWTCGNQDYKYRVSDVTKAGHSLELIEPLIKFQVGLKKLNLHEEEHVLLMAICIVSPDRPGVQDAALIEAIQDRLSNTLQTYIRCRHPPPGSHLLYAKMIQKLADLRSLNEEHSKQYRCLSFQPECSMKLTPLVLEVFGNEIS

The nature of test [4]: BSK_3C_SRB: Viability Assessment in the BioMAP Diversity Plus: 3C Assay (AID 2283023).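 Note: fitted both ways against DMSO so a hit may be signal rise or drop.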 The following applies: primary human endothelial cells (HUVEC). In short, it runs like this:
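Human umbilical vein endothelial cells in the 3C system, treated 24 h. Total protein measured by 0.1% sulforhodamine B staining after 10% TCA fixation, read at 560 nm; bidirectional fit versus DMSO.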

Read-out in test [5]: Matrix Metallopeptidase 1 (MMP1), MMP1 (gene 4312)
Put plainly: BSK_BE3C_MMP1: BioMAP Diversity Plus: BE3C Assay for Matrix Metallopeptidase 1 (MMP1) Biomarker Activity (AID 2283024). The following applies: primary human bronchial epithelial cells; actives raise or lower the signal. In short, it runs like this:
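In this multiplexed primary-cell system, human bronchial epithelium received chemicals for 24 h before an ELISA for MMP1. Values reflect bidirectional fits normalised to the DMSO baseline.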

Test [6] in a line: BSK_3C_Vis: BioMAP Diversity Plus: 3C Assay for Morphology Visualization (AID 2283025).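 For AC50: light microscopy image of cell morphology used as background control.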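 Note: fitted both ways so gain or loss versus DMSO counts.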 The following applies: primary human endothelial cells (HUVEC). In short, it runs like this: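 Light-microscopy morphology readout, 24 h exposure, human primary umbilical vein endothelium; analysed relative to DMSO with bidirectional fitting.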
Read-out in test [7]: Pselectin, SELP (gene 6403)
Put plainly: BSK_4H_Pselectin: BioMAP Diversity Plus: 4H Assay for Pselectin Biomarker Activity (AID 2283026). The following applies: primary human endothelial cells (HUVEC); actives raise or lower the signal. The essentials:
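Bidirectional fits against DMSO gave the endpoint. Cells: primary human umbilical vein endothelium, chemical-treated for 24 h before ELISA detection of P-selectin.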

The nature of test [8]: BSK_4H_SRB: Viability Assessment in the BioMAP Diversity Plus: 4H Assay (AID 2283027).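 For AC50: curves fitted both ways versus DMSO so AC50 may be loss or gain.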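 Note: cells exposed to compound for 24 h before staining.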 The settings on record: primary human endothelial cells (HUVEC). The essentials:
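Cytotoxicity readout: sulforhodamine B (0.1%) staining of total protein after 10% TCA fixation, measured at 560 nm in human umbilical vein endothelium at 24 h. DMSO set the baseline; fitting was bidirectional.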

Test [9] in a line: BSK_BE3C_SRB: Viability Assessment in the BioMAP Diversity Plus: BE3C Assay (AID 2283028).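 For AC50: fitted both ways so AC50 may mark signal gain or loss versus DMSO.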 The settings on record: primary human bronchial epithelial cells. The essentials:
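Human bronchial epithelial primary cells in confluent culture, 24 h after chemical dosing; total protein by 0.1% SRB staining after 10% TCA fixation, read at 560 nm. Bidirectional fitting versus DMSO baseline.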

Read-out in test [10]: Thrombomodulin, THBD (gene 7056)
Put plainly: BSK_3C_Thrombomodulin: BioMAP Diversity Plus: 3C Assay for Thrombomodulin Biomarker Activity (AID 2283029). The following applies: primary human endothelial cells (HUVEC); actives raise or lower the signal. The essentials:
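In a multiplexed primary-cell system, human umbilical vein endothelium received chemical and was assayed 24 h later for thrombomodulin by ELISA. Parallel cultures were SRB-stained (0.1% SRB after 10% TCA fixation, read at 560 nm) to flag cytotoxicity.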

Read-out in test [11]: Urokinase-type plasminogen activator receptor (uPAR), PLAUR (gene 5329)
As to the kind of experiment: BSK_4H_uPAR: BioMAP Diversity Plus: 4H Assay for Urokinase-type plasminogen activator receptor (uPAR) Biomarker Activity (AID 2283030). The settings on record: primary human endothelial cells (HUVEC); actives raise or lower the signal. The essentials:
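Human umbilical vein endothelial cells in the 4H system, 24 h after chemical dosing. Cell-surface uPAR measured by ELISA, fitted in both directions versus DMSO; cytotoxicity checked by SRB total protein in parallel cultures.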

Read-out in test [12]: Vascular endothelial growth factor receptor 2 (Homo sapiens) (UniProt P35968)
Put plainly: BSK_4H_VEGFRII: BioMAP Diversity Plus: 4H Assay for Vascular endothelial growth factor receptor 2 (VEGFR2) Biomarker Activity (AID 2283031). The following applies: primary human endothelial cells (HUVEC); actives raise or lower the signal. The essentials: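 Primary human umbilical vein endothelial cells (4H system), 24 h exposure; cell-surface VEGFR2 measured by ELISA. Bidirectional fitting versus DMSO; cytotoxicity checked in parallel by SRB total-protein staining.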

Read-out in test [13]: Human Leukocyte Antigen - DR isotype (HLADR), HLA-DRA (gene 3122)
As to the kind of experiment: BSK_BE3C_HLADR: BioMAP Diversity Plus: BE3C Assay for Human Leukocyte Antigen - DR isotype (HLADR) Biomarker Activity (AID 2283032). The settings on record: primary human bronchial epithelial cells; actives raise or lower the signal. In short, it runs like this: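 BioMAP BE3C format: human bronchial epithelium, 24 h compound treatment, ELISA detection of HLA-DR, with bidirectional analysis relative to DMSO.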

Read-out in test [14]: Vascular cell adhesion molecule 1 (VCAM1), VCAM1 (gene 7412)
As to the kind of experiment: BSK_4H_VCAM1: BioMAP Diversity Plus: 4H Assay for Vascular cell adhesion molecule 1 (VCAM1) Biomarker Activity (AID 2283033).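 For outcome: cell-surface VCAM-1 protein measured by ELISA.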 The settings on record: primary human endothelial cells (HUVEC); actives raise or lower the signal. In short, it runs like this:
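In this human endothelial (HUVEC) system, biomarker ELISA was run 24 h after compound addition, and total protein in parallel wells was assessed by SRB at 560 nm; DMSO served as negative control.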

Read-out in test [15]: Interferon-gamma inducible Protein 10 (IP10), CXCL10 (gene 3627)
As to the kind of experiment: BSK_BE3C_IP10: BioMAP Diversity Plus: BE3C Assay for Interferon-gamma inducible Protein 10 (IP10) Biomarker Activity (AID 2283034). The settings on record: primary human bronchial epithelial cells; actives raise or lower the signal. The essentials: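 BE3C cells (human bronchial epithelial, primary); 24 h exposure; ELISA for IP-10; DMSO-referenced bidirectional fit.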

Read-out in test [16]: Monokine induced gamma interferon (MIG), CXCL9 (gene 4283)
Put plainly: BSK_BE3C_MIG: BioMAP Diversity Plus: BE3C Assay for Monokine induced gamma interferon (MIG) Biomarker Activity (AID 2283035).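 Note: MIG protein measured by ELISA in BE3C cultures after 24 h of dosing.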 The settings on record: primary human bronchial epithelial cells; actives raise or lower the signal. In short, it runs like this:
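hu bronchial epithelial 1° cells, 24 h cpd; MIG by ELISA; bidirectional fit, DMSO = baseline.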

Read-out in test [17]: Transforming growth factor beta 1 (TGFb1), TGFB1 (gene 7040)
As to the kind of experiment: BSK_BE3C_TGFb1: BioMAP Diversity Plus: BE3C Assay for Transforming growth factor beta 1 (TGFb1) Biomarker Activity (AID 2283036;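 note: TGF-b1 protein level measured by ELISA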). The following applies: primary human bronchial epithelial cells; actives raise or lower the signal. In short, it runs like this:
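TGF-b1 measured via ELISA, 24 h after chemical dosing of human bronchial epithelial cells (BE3C). Overt cytotoxicity assessed in parallel by SRB (0.1%, TCA-fixed, 560 nm); analysis bidirectional relative to DMSO.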

Read-out in test [18]: urokinase plasminogen activator (uPA), PLAU (gene 5328)
As to the kind of experiment: BSK_BE3C_uPA: BioMAP Diversity Plus: BE3C Assay for urokinase plasminogen activator (uPA) Biomarker Activity (AID 2283038).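 Note: uPA protein level quantified by ELISA in cell cultures; uPA read one day after compound addition.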 The settings on record: primary human bronchial epithelial cells; actives raise or lower the signal. The essentials:
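Primary human bronchial epithelial cells, uPA measured by ELISA 24 h after dosing. Bidirectional change relative to DMSO; cytotoxicity checked in parallel cultures by sulforhodamine B total-protein staining.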

Read-out in test [19]: Urokinase-type plasminogen activator receptor (uPAR), PLAUR (gene 5329)
As to the kind of experiment: BSK_BE3C_uPAR: BioMAP Diversity Plus: BE3C Assay for Urokinase-type plasminogen activator receptor (uPAR) Biomarker Activity (AID 2283039).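 Note: cells exposed to compound for one day before measurement.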 The following applies: primary human bronchial epithelial cells; actives raise or lower the signal. The essentials:
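Chemically treated human bronchial epithelial cells (lung primary) are assayed for uPAR by ELISA after 24 h, with data fitted in both directions using DMSO as negative control.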

Read-out in test [20]: Plasminogen activator inhibitor-1 (PAI1), SERPINE1 (gene 5054)
Put plainly: BSK_BE3C_PAI1: BioMAP Diversity Plus: BE3C Assay for Plasminogen activator inhibitor-1 (PAI1) Biomarker Activity (AID 2283037). The following applies: primary human bronchial epithelial cells; actives raise or lower the signal. In short, it runs like this: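 In this multiplexed primary-cell system, bronchial epithelial cells receive test chemical and are sampled at 24 h. PAI-1 is read by ELISA, with DMSO serving as negative control for bidirectional fitting.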

The structures appear in SMILES notation. Results filed as inconclusive are left out. Activity calls are given as the source filed them. Rule for the calls, unless noted: active = hit-call score of the fitted dose curve at least 0.9, where 1 is the maximum; inactive = score below 0.9.

As for `CSC1=N[C@@](C)(c2ccccc2)C(=O)N1Nc1ccccc1`, the AC50 (in general, the concentration at which the activity in the assay is half-maximal) in [1] is 8.64 µM (active); in test [4], 7.26 µM (active); in test [8], 2.88 µM (active); in [14], 9.4 µM (active). The outcome in [2], in test [3], in [5], in [6], in test [7] and in test [9] was inactive. Also, the result in test [10], in test [11], in test [12], in [13], in test [15] and in test [16] was inactive. Also, the outcome in test [17], in [18] and in [19] was inactive.
As to `CCC(CC)Nc1c([N+](=O)[O-])cc(C)c(C)c1[N+](=O)[O-]`, the AC50 in [1] is 23.8 µM (active); in test [4] it was 16.7 µM (active); in test [5] it was 20 µM (active); in test [6], 13.7 µM (active); in test [7], 28.5 µM (active); in test [8], 35.6 µM (active). Moreover, the figures for the AC50 in test [9], in test [10] and in test [14] were 20 µM (active), 15.5 µM (active) and 20 µM (active), respectively. For the same molecule, the outcome in test [2], in [3], in [11], in [12], in test [13] and in [15] was inactive. For the same molecule, the outcome in test [16], in [17], in test [18] and in [19] was inactive.
Take `CN(C)C(=O)Nc1cccc(C(F)(F)F)c1`: the result in test [1], in test [2], in test [4], in test [5], in test [7] and in test [8] was inactive. Further, the outcome in test [9], in [10], in [11], in [12], in test [13] and in test [14] was inactive. The result in test [15], in test [16], in test [17], in [20], in test [18] and in test [19] was inactive. In [6], the concentration at half-maximal activity (AC50) was 39 µM (active).
In the case of `O=C(O)c1cc(Oc2ccc(C(F)(F)F)cc2Cl)ccc1[N+](=O)[O-]`, the outcome in [1], in test [2], in test [4], in test [5], in [7] and in [8] was inactive. The result in test [9], in [10], in [11], in test [12], in [13] and in [14] was inactive. The result in test [15], in test [16], in test [17], in test [18] and in test [19] was inactive. The AC50 in test [6] was 9.8 µM (active).
